The list is not random: actives were taken first. Their share in the collection is about 7%.
NR3A LBD binder – binders of NR3A ligand-binding domain, primary screen, biophysical, differential scanning fluorimetry, uHTS; Tm shift relative to glycine control, % at 25 µM; 340,000 tested, 2.5% active; NR3A LBD differential scanning fluorimetry, Tm shift; 0% = protein alone, 100% = glycine-bound protein;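 active = melting temperature shift of at least 10% of the positive control shift, at one fixed dose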
ADAM10 inh – human ADAM10 inhibitors, primary screen, biochemical, QFRET, HTS; recombinant ADAM10, EDANS/DABCYL FRET peptide cleavage, 3 h; Disintegrin and metalloproteinase domain-containing protein 10 (Homo sapiens), O14672; inhibition, % at 7 µM; 370,000 tested, 0.62% active;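 active = inhibition above a per-campaign cutoff equal to the mean of compounds falling between control-based bounds plus 3 SD, cut at about 20% in these data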
proKLK7 act – proKLK7 zymogen activators, primary screen, biochemical, fluorescence intensity. purified proKLK7, EDANS-DABCYL substrate fluorescence; 100% is mature enzyme control, 0% vehicle. Kallikrein-7 (Homo sapiens), P49862. 370,000 tested, 0.9% active. activation, % at 7 µM;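 active = activation above the mean of all tested compounds plus 3 SD, computed per campaign excluding outliers beyond control limits, cut at about 13% in these data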
Target sequence (P49862 whole entry, looked up): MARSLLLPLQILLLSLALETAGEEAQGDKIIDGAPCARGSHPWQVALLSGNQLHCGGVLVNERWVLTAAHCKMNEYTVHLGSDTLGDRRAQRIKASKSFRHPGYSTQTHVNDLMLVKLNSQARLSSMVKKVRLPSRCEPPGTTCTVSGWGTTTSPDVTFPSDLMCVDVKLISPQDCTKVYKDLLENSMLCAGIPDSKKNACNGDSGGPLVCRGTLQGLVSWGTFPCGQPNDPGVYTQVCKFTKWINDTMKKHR
AHR act – AHR activators, primary screen, cell-based, luminescence, luciferase reporter, human; AID 2796, 2010; 320,000 tested, 2.5% active; AHR-responsive luciferase reporter cells; activation, % at 5 µM; Aryl hydrocarbon receptor (Homo sapiens), P35869; in the data active = activation above about 47%
ADAM17 inh – ADAM17 inhibitors, primary screen, biochemical, QFRET | recombinant ADAM17, EDANS/DABCYL FRET peptide cleavage | AID 720648, 2013 | 370,000 tested, 0.83% active | Disintegrin and metalloproteinase domain-containing protein 17 (Homo sapiens), P78536 | inhibition, % at 6.95 µM;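 active = inhibition above the mean of compounds lying between control limits plus 3 SD, set per campaign, cut at about 8.5% in these data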
rCAG binder – binders of r(CAG) RNA repeats, primary screen, biochemical, fluorescence | 370,000 tested, 1.3% active | r(CAG) RNA repeat, TO-PRO-1 dye displacement fluorescence | inhibition, % at 3 µM | AID 651821, 2012;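 active = inhibition above the plate cutoff, the mean of all test compounds on that plate plus 3 SD, cut at about 35% in these data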;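 note: higher means more dye released from RNA so lower well fluorescence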
Large screens that a line does not name were inactive.

Cc1c(C(=O)NN2CCCCC2)nn(-c2ccc(Cl)cc2Cl)c1-c1ccc(Cl)cc1	none (no result: NR3A LBD binder, AHR act)
O=C(Nc1ccc(S(=O)(=O)NC2=NCCCCC2)cc1)c1cc(S(=O)(=O)N2CCOCC2)ccc1F	NR3A LBD binder 22
COC(=O)N/N=C/c1cn(CCOc2ccccc2OC)c2ccccc12	AHR act 60.2
Cc1ccc(-c2ccc(CN3C(C)C(=O)N(Cc4cn(CCC5OCCO5)nn4)CCS3(=O)=O)cc2)cc1 (configuration not stated)	none (no result: NR3A LBD binder, AHR act)
Cc1cc(C(=O)N/N=C/c2cn[nH]c2-c2ccccc2)cs1	AHR act 96.0
O=C(O)c1ccc(COc2ccccc2[N+](=O)[O-])o1	none

From PubChem BioAssay
